Laboratory results from PubChem BioAssay AID624464 (National Center for Advancing Translational Sciences (NCATS), 2012).
The campaign covered roughly 360,000 compounds. About 810 (0.23%) were called active. No stated cut-off is given here; in the data, active means potentiation above about 50%; inconclusive means mostly about 30% to 49%; inactive means weaker than that. Only a selection was taken, and actives are over-represented in it overall.

target: D(2) dopamine receptor (Homo sapiens) (UniProt P14416); assay: Beta-Arrestin HTS for Positive Allosteric Modulators of the Human D2 Dopamine Receptor: Potentiators; conditions: DiscoveRx D2 beta-arrestin cells, luminescence, 90 min; stronger effect = higher value; 100% = 57 uM dopamine signal
Sequence (P14416 whole entry, looked up): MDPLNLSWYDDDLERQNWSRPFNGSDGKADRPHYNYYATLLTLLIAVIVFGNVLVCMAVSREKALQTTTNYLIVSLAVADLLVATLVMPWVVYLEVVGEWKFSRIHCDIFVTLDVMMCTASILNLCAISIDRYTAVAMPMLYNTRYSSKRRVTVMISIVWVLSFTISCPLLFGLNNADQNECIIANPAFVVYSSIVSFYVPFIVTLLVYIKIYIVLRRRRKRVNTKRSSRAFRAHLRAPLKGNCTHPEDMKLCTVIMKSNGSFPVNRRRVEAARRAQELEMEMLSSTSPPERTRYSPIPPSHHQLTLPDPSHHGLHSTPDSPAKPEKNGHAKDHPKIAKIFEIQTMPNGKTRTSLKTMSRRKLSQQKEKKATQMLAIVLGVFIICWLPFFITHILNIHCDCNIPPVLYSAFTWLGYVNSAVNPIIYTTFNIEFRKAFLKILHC
From the text: There is great interest in identifying small molecule ligands for G-protein coupled receptors (GPCRs) as nearly 50% of all FDA-approved drugs target these important receptor proteins. […] Amongst the dopamine receptors (DARs), the D2 is arguably one of the most validated drug targets in neurology and psychiatry. For instance, all receptor-based antiparkinsonian drugs primarily work via stimulating the D2 DAR, whereas all FDA-approved antipsychotic agents are antagonists of this receptor. The D2 DAR is also therapeutically targeted in other disorders such as restless legs syndrome, tardive dyskinesia, Tourette's syndrome, and hyperprolactinemia.
To this end, a miniaturized qHTS screen was developed to be screened against the Molecular Libraries Small Molecule Repository (MLSMR). This assay seeks to identify potentiators against the D2 DAR.
NIH Molecular Libraries Probe Production Network [MLPCN]
NIH Chemical Genomics Center [NCGC]
PI Name: David Sibley, National Institutes of Neurological Disorders and Stroke
DiscoveRx D2 cells were thawed from frozen stock and seeded at 2,100 cells/ 3 uL/well media (DiscoveRx Plating Reagent 2) with MultiDrop Combi dispenser (Thermo Scientific, Logan, UT) onto white tissue culture treated 1536-well Aurora plates (Brooks Automation, Chelmsford, MA) and allowed to attach overnight at 37 deg C, 5% CO2. Next, 23 nL/well of compound solutions in DMSO were added with a pintool transfer (Kalypsis, San Diego, CA). As the positive control, 1 uL/well dopamine (EC100, 57 uM final concentration) diluted in buffer (HBSS + 10 mM HEPES + SMB + 0.1 %Tween-20) was dispensed to 1 column of each plate. EC20 (Dopamine at 50 nM final concentration) was dispensed to the rest of the plate except columns 1 &2 which were used as negative control (EC=0, buffer only), 1 uL/well as well. The cells were stimulated by compounds and dopamine for 90 minutes at 37 deg C, 5% CO2, after which 1.5 uL/well of DiscoveRx detection reagent was added with BioRAPTR FRD dispenser. The detection reagent was prepared by mixing of Galacton Star Substrate, Emerald II solution and PathHunter buffer (supplied by the assay kit) together at 1:5:19 proportion accordingly just prior to dispensing. The plates were incubated at ambient temperature for 1 hour and then the luminescent signal was read on ViewLux plate reader (PerkinElmer, Waltham, MA).

SMILES | potentiation
Cc1ccc(S(=O)(=O)N(CCCN(C)C)Cc2ccc3c(c2)OCO3)cc1 | -10.1% (inactive)
Cc1ccc(S(=O)(=O)N2CCN(C(=O)c3cc(S(=O)(=O)N4CCOCC4)ccc3F)CC2)cc1 | 0.45% (inactive)
CCCc1cc(=O)[nH]c2nnc(SCC(=O)Nc3nnc(SCC)s3)n12 | -13.8% (inactive)
CCN(CC)P(=O)(Nc1ccc(SC(F)F)cc1)c1ccc(N(C)C)cc1NC(=O)c1ccco1 (stereo not given) | -7.82% (inactive)
COc1ccc(C(=O)NCCNc2ccc([N+](=O)[O-])cn2)cc1 | -11.5% (inactive)
N#Cc1cccc(CSc2nnc(CCCO)n2-c2ccccc2)c1 | -7.69% (inactive)
CC1CCN(C(=S)c2cccc([N+](=O)[O-])c2)CC1 | -3.98% (inactive)
Cn1c(=NC(=O)c2ccc3c(c2)OCCO3)sc2cc(S(C)(=O)=O)ccc21 | -10.1% (inactive)
CC(=O)NC(C)(C)C1CC=C(C)/C(=N\O)C1 (stereo not given) | -2.42% (inactive)
O=C(CC(CC(=O)c1ccccc1)c1ccco1)c1ccccc1 | -4.42% (inactive)
O=C(Oc1ccc(Br)cc1C(=S)N1CCOCC1)c1cccc([N+](=O)[O-])c1 | -0.594% (inactive)
COCCCNC(=O)Cn1c(=O)n(Cc2ccccc2Cl)c(=O)c2cc(OC)c(OC)cc21 | -14.1% (inactive)
Cc1ccc(S(=O)(=O)N2CCOCC2)cc1C(=O)NC(=S)N(Cc1ccccc1)C(C)C | 10.6% (inactive)
O=C(NC(C(=O)NCCN1CCOCC1)C12CC3CC(CC(C3)C1)C2)C1CCCCC1 (stereo not given) | -3.19% (inactive)
Cc1ccc2cccc(OCCCOc3ccccc3CO)c2n1 | -2.17% (inactive)
COC(=O)C(NC(=O)c1ccc(OC)cc1)(Nc1ncc(S(=O)(=O)c2ccc([N+](=O)[O-])cc2)s1)C(F)(F)F (stereo not given) | 65.4% (active)
COc1ccc(CCNCc2c(-c3ccccc3)n(C)c3ccccc23)cc1 | -20.4% (inactive)
CCc1nc2ccc(C(=O)N(C)CCN(C)C)cn2c1N(CC)CCOC | -8.24% (inactive)
CCOC(=O)C1C(c2ccc(O)cc2)NC(=O)NC1(O)C(F)(F)F (stereo not given) | -0.717% (inactive)
O=C1NC(=O)C(c2ccc(Cl)cc2)N1 (stereo not given) | -7.09% (inactive)
O=C(Cc1ccc(S(=O)(=O)N2CCOCC2)s1)N1CCN(c2ccc(C(F)(F)F)cc2[N+](=O)[O-])CC1 | -0.0198% (inactive)
CCOC(=O)c1ccc(N2C(=O)CC(N(C)Cc3ccccc3)C2=O)cc1 (stereo not given) | -5.22% (inactive)
CC(=O)N1CCN(c2ccc(NCc3ccc(C(C)C)cc3)cc2)CC1 | 62.8% (active)
COc1ccc(S(=O)(=O)NC2(C(F)(F)F)N=C3SCCN3C2=O)cc1 (stereo not given) | -9.42% (inactive)
CCCc1nnc(SCC(=O)N2C(C)CCCC2C)n1CC (stereo not given) | -7.75% (inactive)
CN(CC(=O)Nc1c(Cl)cccc1Cl)C(=O)CC1OC(=O)c2ccccc21 (stereo not given) | -2.61% (inactive)
O=C(Nc1ccccc1F)c1ccccc1-c1ccc(C(F)(F)F)cc1 | -15.1% (inactive)
CC(NC(=O)CC1SC(N)=NC1=O)c1ccccc1 (stereo not given) | -0.5% (inactive)

SMILES | potentiation
C=CCSc1ccc(S(=O)(=O)N2CCN(C)CC2)cn1 | -3.17% (inactive)
Cc1c2cn[nH]c(=O)c2c(C)n1Cc1ccc(F)cc1 | -5.05% (inactive)
COc1cc2c(cc1OC)CN(C(C)C(=O)Nc1cccc(S(=O)(=O)N3CCOCC3)c1)CC2 (stereo not given) | -31.3% (inactive)
O=C(NCCCn1ccnc1)C(=O)NCC1OCCN1S(=O)(=O)c1cc(F)ccc1F (stereo not given) | -2.44% (inactive)
CCOc1ccc(OCC(=O)OC(C)C(=O)NC2CCCCC2C)cc1 (stereo not given) | -13.2% (inactive)
CN(C)S(=O)(=O)c1ccc(N2CCCC2)c(C(=O)NCc2ccccc2)c1 | -8.01% (inactive)
Cc1ccc(N(CC(=O)NCC2CCCO2)C(=O)CNS(=O)(=O)c2ccc(Cl)cc2)cc1 (stereo not given) | 0.715% (inactive)
O=C(Oc1ccccc1C(=S)N1CCCCC1)c1cc([N+](=O)[O-])cc([N+](=O)[O-])c1 | 58.7% (active)
O=C(CCNS(=O)(=O)c1ccccc1C(F)(F)F)Nc1ccncc1 | 0.0096% (inactive)
NC1=NC(c2ccc([N+](=O)[O-])cc2)N(c2ccc(F)cc2)C(N)=N1 (stereo not given) | 0.113% (inactive)
CCOC(=O)c1cc2c(=O)[nH]c(C(Cl)(Cl)Cl)nc2o1 | 7.93% (inactive)
CCCN(CC1CC1)C(=O)COC(=O)c1ccc(C)cc1O | -24.9% (inactive)
CCNC(=O)C1(C)CCN(C(=O)c2ccccc2)C1 (stereo not given) | -7.31% (inactive)
COC(=O)CNC(=O)c1ccccc1[N+](=O)[O-] | -2.49% (inactive)
O=C1CSC(c2cccc(F)c2)N1c1ccc(O)cc1 (stereo not given) | -4.16% (inactive)
CCOC(=O)CN(C(=O)COc1nc(C)cc(C)c1C#N)c1ccc(Cl)cc1 | -3.59% (inactive)
Cc1cc(C)n(CC(=O)Nc2ccc([N+](=O)[O-])cc2)n1 | 70.7% (active)
CCCCn1c(N)c(N(CCC(C)C)C(=O)c2ccc(COc3ccccc3)o2)c(=O)[nH]c1=O | -0.984% (inactive)
CSc1ncnc2c1ncn2CC(=O)C1CCC2C3CCC4=CC(=O)CCC4(C)C3CCC12C (stereo not given) | -2.03% (inactive)
CC1(C)CC(=O)C(C=NCc2cccnc2)=C(O)C1 | 0.0734% (inactive)
COc1ccc(N(CC(=O)NC2CCCCC2)C(=O)CNC(=O)c2ccco2)c(OC)c1 | -8.59% (inactive)
COc1ccc(CCNC(=O)CCn2c(=O)c3ccccc3n(CC(=O)NCC3CCCO3)c2=O)cc1OC (stereo not given) | -2.84% (inactive)
Cn1cc(/C=C/C(=O)N2CCCC(C(=O)c3ccc(C(F)(F)F)cc3)C2)cn1 (stereo not given) | -1.59% (inactive)
CC(C)(C)C1CCc2c(sc3nc(SCC(N)=O)nc(N)c23)C1 (stereo not given) | 58.8% (active)
COc1ccc(S(=O)(=O)N2CCN(CC(=O)N3CCOCC3)CC2)cc1OC | -5.65% (inactive)
COc1ccc(C(=O)O/N=C(\N)Cc2ccc(Cl)cc2Cl)cc1OC | 94.6% (active)
CC(Oc1cccc(Cl)c1)C(=O)NC1CC(C)(C)NC(C)(C)C1 (stereo not given) | -22.7% (inactive)
